# This is a sample that favours compounds with a hit; in the whole collection about 1.6% have one here.
# KCNQ2 enhance = KCNQ2 (rat) channel potentiation; AID 2239; CHO-K1 KCNQ2, FluxOR thallium flux fluorescence; hits give high values; B-score at 10 µM; hit rate 0.54% among 310,000;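 active = fluorescence ratio B-score at least 3 SD of library B-scores, with initial fluorescence B-score within 3 of them, cut at about 5.3 in these data; same plate scores as AID 2156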;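 also: B-score of peak minus minimum over baseline fluorescence ratio after K+ and Tl+ stimulus; positive B-score means potentiation of KCNQ2 with more thallium influx and brighter signal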
# KCNQ2 block = inhibitors of rat KCNQ2 potassium channel. CHO-K1 KCNQ2, FluxOR thallium flux, 20 min; hits give low values. B-score at 10 µM. hit rate 1.1% among 310,000. AID 2156;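 active = fluorescence ratio B-score at most minus 3 library SDs, with starting brightness B-score within 2 library SDs, cut at about -5.5 in these data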
# Kir21 confirm = confirmation of mouse Kir2.1 potassium channel inhibitors. Tl flux remaining, % of negative control (hits give low values), % at 10 µM. shares compounds with KCNQ2 enhance. Kir2.1-expressing cells, FluxOR thallium flux fluorescence; hits give low values. hit rate 41% among 2,300;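 active = Primary-screen hit whose thallium flux fell at least 3 control SD below untreated wells in both duplicates, with normal baseline fluorescence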;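 also: 0% = blank wells without stimulus and 100% = stimulated no-compound controls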
# Target sequence (P35561 whole entry, looked up): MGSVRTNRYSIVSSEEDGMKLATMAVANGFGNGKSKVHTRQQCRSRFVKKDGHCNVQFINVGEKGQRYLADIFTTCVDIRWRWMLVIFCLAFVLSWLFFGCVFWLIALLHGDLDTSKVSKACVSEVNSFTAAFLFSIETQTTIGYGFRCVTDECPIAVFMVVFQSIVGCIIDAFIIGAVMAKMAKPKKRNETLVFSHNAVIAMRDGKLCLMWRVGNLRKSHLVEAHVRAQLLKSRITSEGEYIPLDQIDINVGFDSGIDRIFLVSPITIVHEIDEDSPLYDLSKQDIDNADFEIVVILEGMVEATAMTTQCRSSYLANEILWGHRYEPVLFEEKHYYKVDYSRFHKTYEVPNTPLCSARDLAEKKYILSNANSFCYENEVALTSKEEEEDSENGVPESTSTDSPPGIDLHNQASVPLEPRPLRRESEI
# HEK293 ctr = parental HEK293 activity in Kir2.1 inhibitor counter-screen; shares compounds with KCNQ2 enhance; parental HEK293 cells, FluxOR thallium flux fluorescence; 0% = unstimulated blank wells; FluxOR signal as % of negative control (100 = no effect), % at 10 µM; hit rate 19% among 2,300; AID 2105;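 active = dye signal at least 3 control SD above or below untreated wells in both duplicates, raw fluorescence within 3, either direction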;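 also: percent is based on the flux ratio of peak minus minimum fluorescence over baseline F0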
# CHO-K1 ctr = parental CHO-K1 activity in KCNQ2 potentiator counter-screen. activity increase over 3SD of controls, % at 10 µM. parental CHO-K1 cells, FluxOR thallium flux fluorescence; zero = vehicle mean+3SD, 100% = vehicle-minus-blank window. hit rate 43% among 1,200. shares compounds with KCNQ2 enhance;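 active = signal rise of at least 3 SD above the untreated control mean, in both duplicate wells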;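 also: counter screen of KCNQ2 potentiator hits so any rise reflects channel-independent effects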
# KCNQ1 pot spec = selectivity of KCNQ2 potentiators: effect on human KCNQ1; CHO KCNQ1 stable, FluxOR thallium flux fluorescence; beyond 3SD, as % of vehicle-control signal; shares compounds with KCNQ2 enhance; activation over 3SD threshold, % at 10 µM; hit rate 28% among 1,200;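 active = fluorescence ratio rise of at least 3 SD of vehicle wells above their mean, in both replicate wells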;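 also: 0% = vehicle mean plus 3 SD and 100% = vehicle minus unstimulated blank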
# KCNQ2 pot conf = rat KCNQ2 channel potentiator confirmation; shares compounds with KCNQ2 enhance; AID 2287; CHO-KCNQ2 cells, FluxOR thallium flux fluorescence; hit rate 68% among 1,200; potentiation, less the hit threshold, % at 10 µM;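 active = fluorescence ratio rising 3 SD or more over the vehicle control mean in both replicates, plus primary screen hit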;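 also: peak minus minimum thallium fluorescence divided by baseline after K/Tl stimulus; 0% = vehicle mean plus 3 SD and 100% = vehicle minus unstimulated blank difference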
# Kir2-1 sel = tests whether KCNQ2 potentiators also affect mouse Kir2.1 | AID 2345 | shares compounds with KCNQ2 enhance | hit rate 2% among 1,200 | activity over 3SD threshold, % at 10 µM | HEK293 Kir2.1, FluxOR thallium flux fluorescence;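 active = fluorescence ratio rise of at least 3 SD above the vehicle-control mean, seen in both replicates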;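 also: 0% = vehicle mean plus 3 SD and 100% = vehicle minus no-stimulus blank window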
# KCNQ2 W236L MoA = potentiates the retigabine-insensitive rat KCNQ2 W236L mutant channel; current increase over 3SD of negative controls (%), hits give high values, % at 25 µM; hit rate 10% among 940; shares compounds with KCNQ2 enhance; AID 2558; CHO KCNQ2-W236L, automated patch clamp current;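 active = current increase at least 3 SD of the untreated controls above them in both duplicate recordings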
# Numbers without * were called inactive; i = inactive; · = no result given.
SMILES,KCNQ2 enhance,KCNQ2 block,Kir21 confirm,HEK293 ctr,others
CC(NCc1cccc(Cl)c1Cl)C(O)c1ccccc1 (stereo not drawn),·,i,·,·,
Cc1ccccc1N1CCN(C2CCCN(C(=O)Cc3c(C)noc3C)C2)CC1 (stereo not drawn),0.9,i,·,·,
Cc1ccc(-c2cc(-c3ccccc3)cc(-c3ccccc3)[n+]2-c2ccccc2)cc1,·,i,18%*,59%*,
O=[N+]([O-])c1ccc(-[n+]2c(-c3ccccc3)cc(-c3ccccc3)cc2-c2ccccc2)cc1,0.04,i,·,·,
Cc1cc(C)n(-c2ccc(NN=C(C#N)C#N)cc2)n1,·,i,·,·,
CCOc1ccc(Cl)cc1CNCCc1ccccc1F,·,i,38%*,i,
COc1ccccc1CN1CCN(C(=O)COc2ccc3ccccc3c2)CC1,·,i,·,·,
CCCCCSc1cc(OC)c(CCNC)cc1OC,1.4,i,43%*,i,
CCCN1CCCC(C(=O)c2cc(C)c(OC)c(C)c2)C1 (stereo not drawn),·,i,·,·,
O=C(c1ccc2c3c(cccc13)CC2)C1CCCN(CC2CC2)C1 (stereo not drawn),0.24,i,·,·,
CCS(=O)(=O)NCc1nnc2n1-c1ccc(Br)cc1C(c1ccccc1Cl)=NC2,·,i,·,·,
CC(NS(C)(=O)=O)c1nnc2n1-c1ccc(Br)cc1C(c1ccccc1Cl)=NC2 (stereo not drawn),0.83,i,·,·,
